# From PubChem BioAssay (Tox21)
# Values without a mark were called inactive. Results filed as inconclusive are left out. Where a call stands in place of a potency, no number is given. Activity calls are given as the source filed them. Unless noted, the call rests on the fitted dose curve; in most records, active means well fitted curve in the direction sought with a large enough effect in the repeat runs; inconclusive means weak or mixed curves; inactive means no such curve, though single readings can be large; an effect the other way counts as inactive or inconclusive.
# Key:
# [1] = qHTS assay to identify small molecule agonists of the sonic hedgehog signaling (Shh) pathway (AID 1259368; calls by dose curve;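 further: NIH/3T3-derived 3T3Gli1-Luc cells carrying a stable Gli1-driven firefly luciferase reporter; series mostly up to about 92 µM; nearly all actives have a fitted effect of over 15% in size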)
# How it was run: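 Luminescence was read after 30 min at room temperature with luciferase reagent. Before that, 3T3Gli1-Luc cells (NIH/3T3 clone, stable Gli1-Luc reporter; 2,000/well) were exposed to compounds for 24 hr at 37C, 5% CO2, compounds being added 4 hr post-plating.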
# [2] = qHTS assay to identify small molecule antagonists of the sonic hedgehog signaling (Shh) pathway (AID 1259369; calls by dose curve; further: nearly all actives have a fitted effect of over 45% in size)
# How it was run: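 Antagonist mode: compound added to 3T3 Gli1-Luc cells followed by conditioned-medium stimulation, 24 h at 37 C, 5% CO2. Inhibition taken as loss of Gli1-driven luciferase luminescence.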
# [3] = target: Estrogen receptor beta (Homo sapiens) (UniProt Q92731); assay: qHTS assay to identify small molecule antagonists of the estrogen receptor beta (ER-beta) signaling pathway (AID 1259378; active means well fitted inhibition curve with a large enough effect in the signal ratio in the repeat runs, not every such curve was filed as active; the % refers to the signal ratio)
# Estrogen receptor beta (Homo sapiens), sequence (Q92731 whole entry, looked up): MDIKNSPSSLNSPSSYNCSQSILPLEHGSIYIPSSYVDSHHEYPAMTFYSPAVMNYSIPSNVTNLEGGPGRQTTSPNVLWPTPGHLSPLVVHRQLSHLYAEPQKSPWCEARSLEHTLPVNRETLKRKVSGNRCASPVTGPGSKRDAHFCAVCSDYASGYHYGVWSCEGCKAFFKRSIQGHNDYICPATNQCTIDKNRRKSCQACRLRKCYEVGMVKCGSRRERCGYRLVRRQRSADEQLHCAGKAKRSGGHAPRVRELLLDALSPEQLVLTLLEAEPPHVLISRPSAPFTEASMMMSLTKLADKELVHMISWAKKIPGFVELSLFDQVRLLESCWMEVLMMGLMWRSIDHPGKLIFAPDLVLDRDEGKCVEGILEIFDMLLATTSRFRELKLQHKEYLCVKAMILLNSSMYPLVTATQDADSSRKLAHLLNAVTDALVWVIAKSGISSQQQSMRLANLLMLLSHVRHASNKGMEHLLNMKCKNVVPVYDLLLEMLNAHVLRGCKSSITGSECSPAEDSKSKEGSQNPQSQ
# How it was run: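 Antagonist mode: compounds added to beta-lactamase reporter HEK293T ER-beta-UAS cells stimulated with E2 (1nM final), 16 hr at 37C. LiveBLAzer B/G FRET substrate, 2 hours room temperature, fluorescence read-out.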
# [4] = qHTS assay to identify small molecule agonists of the androgen receptor (AR) signaling pathway in the presence of an antagonist - cell viability counter screen (AID 1259379);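 further: MDA-kb2 human breast cancer cells carrying an MMTV luciferase reporter; series mostly up to about 92 µM; nearly all actives have a fitted effect of over 25% in size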
# How it was run: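 Cytotoxicity counter-screen run in the same wells as the nilutamide-challenged (3.0 µM final) AR agonist assay in MDA-kb2 cells. Compounds tested at 15 concentrations for 16 h, 37 °C without CO2; CellTiter-Fluor fluorescence read.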
# [5] = qHTS assay to identify small molecule antagonists of the estrogen receptor beta (ER-beta) signaling pathway - cell viability counter screen (AID 1259382);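 further: HEK293T cells carrying ER-beta-UAS-bla reporter stimulated with estradiol; series mostly up to about 92 µM; nearly all actives have a fitted effect of over 55% in size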
# How it was run: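 Cytotoxicity was measured in the same wells by CellTiter-Glo luminescence after 30 min at room temperature. Cells were ER-beta-bla HEK293T in charcoal-stripped serum, given compound together with 1 nM E2 and incubated 16 h at 37C.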
# [6] = target: Estrogen receptor (Homo sapiens) (UniProt P03372); assay: qHTS assay to identify small molecule agonists of the estrogen receptor alpha (ER-alpha) signaling pathway in the presence of an antagonist (AID 1259383; calls by dose curve; further: nearly all actives have a fitted effect of over 15% in size; further: potency means the concentration at half of the fitted maximal effect; on activation: top concentration of the series differs between compounds)
# Estrogen receptor (Homo sapiens), sequence (P03372 whole entry, looked up): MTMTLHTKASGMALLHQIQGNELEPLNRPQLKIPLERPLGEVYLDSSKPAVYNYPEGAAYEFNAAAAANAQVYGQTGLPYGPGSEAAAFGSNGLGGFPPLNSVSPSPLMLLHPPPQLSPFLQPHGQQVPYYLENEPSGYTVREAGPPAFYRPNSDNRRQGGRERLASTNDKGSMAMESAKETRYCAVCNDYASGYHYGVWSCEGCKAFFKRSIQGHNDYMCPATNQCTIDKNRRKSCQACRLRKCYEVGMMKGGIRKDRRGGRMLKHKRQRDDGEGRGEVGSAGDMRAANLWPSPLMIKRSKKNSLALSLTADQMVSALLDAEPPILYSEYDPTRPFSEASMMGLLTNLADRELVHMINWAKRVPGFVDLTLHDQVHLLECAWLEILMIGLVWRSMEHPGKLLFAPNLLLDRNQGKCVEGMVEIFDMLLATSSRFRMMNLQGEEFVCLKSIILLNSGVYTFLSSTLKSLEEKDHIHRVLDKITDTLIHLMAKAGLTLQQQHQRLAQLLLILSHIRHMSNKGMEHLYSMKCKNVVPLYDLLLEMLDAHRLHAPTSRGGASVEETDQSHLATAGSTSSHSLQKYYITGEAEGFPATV
# How it was run: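 Agonist-mode confirmation run in the presence of 10.0nM (final) ICI-182,780 antagonist. The reporter was ERE-driven luciferase in VM7Luc4E2 cells, grown in charcoal-stripped serum. Cells were exposed to 15-concentration compound series for 22hr, then ONE-Glo luminescence was read.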
# [7] = qHTS assay to identify small molecule agonists or antagonists of the thyroid stimulating hormone receptor (TSHR) signaling pathway - wild type cell line counter screen (AID 1259384; calls by dose curve)
# How it was run: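 Counter screen in untransfected Hek293: compounds (15-point titration, triplicate) plus phosphodiesterase inhibitor Ro20-1724 added after 18 h plating; 30 min RT. Intracellular cAMP via competitive d2/cryptate immunoassay, 1 h incubation.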
# [8] = target: Thyrotropin receptor (Homo sapiens) (UniProt P16473); assay: qHTS assay to identify small molecule antagonists of the thyroid stimulating hormone receptor (TSHR) signaling pathway (AID 1259385; calls by dose curve; further: nearly all actives have a fitted effect of over 20% in size)
# Thyrotropin receptor (Homo sapiens), sequence (P16473 whole entry, looked up): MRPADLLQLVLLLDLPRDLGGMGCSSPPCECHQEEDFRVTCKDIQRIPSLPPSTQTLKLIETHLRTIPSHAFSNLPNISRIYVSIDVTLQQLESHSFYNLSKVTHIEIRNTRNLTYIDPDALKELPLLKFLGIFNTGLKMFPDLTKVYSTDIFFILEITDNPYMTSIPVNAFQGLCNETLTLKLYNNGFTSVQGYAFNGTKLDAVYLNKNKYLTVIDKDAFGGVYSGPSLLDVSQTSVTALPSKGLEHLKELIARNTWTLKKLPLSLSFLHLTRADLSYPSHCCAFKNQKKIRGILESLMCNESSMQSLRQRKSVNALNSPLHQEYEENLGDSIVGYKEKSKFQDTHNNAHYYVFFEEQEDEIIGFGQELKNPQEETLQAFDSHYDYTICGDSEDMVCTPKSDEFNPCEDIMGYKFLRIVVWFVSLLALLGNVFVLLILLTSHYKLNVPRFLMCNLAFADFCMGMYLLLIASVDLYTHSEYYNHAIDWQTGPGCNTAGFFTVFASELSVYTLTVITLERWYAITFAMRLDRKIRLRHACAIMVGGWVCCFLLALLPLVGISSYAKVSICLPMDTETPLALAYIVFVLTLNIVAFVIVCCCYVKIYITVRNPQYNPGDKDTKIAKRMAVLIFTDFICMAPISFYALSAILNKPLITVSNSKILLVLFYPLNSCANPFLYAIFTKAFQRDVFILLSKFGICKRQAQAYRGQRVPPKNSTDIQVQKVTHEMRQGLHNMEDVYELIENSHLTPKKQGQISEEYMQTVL
# How it was run: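 Antagonist mode: compound-treated TSHR-expressing HEK293 cells were stimulated with 1.5 ng/mL TSH (final) in presence of Ro20-1724 for 30 min at RT. HTRF cAMP detection after 1 h; each compound tested at 15 concentrations, triplicate.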
# [9] = qHTS assay to identify small molecule agonists of the estrogen receptor alpha (ER-alpha) signaling pathway in the presence of an antagonist - cell viability counter screen (AID 1259386); further: series mostly up to about 92 µM; nearly all actives have a fitted effect of over 30% in size
# How it was run: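 Compounds tested at 15 concentrations for 22 h at 37C alongside 10.0nM (final) ICI-182,780 antagonist, in VM7Luc4E2 cells grown in phenol red-free, charcoal-stripped medium. Viability read by CellTiter-Fluor fluorescence after 1 h reagent incubation.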
# [10] = target: Progesterone receptor (Homo sapiens) (UniProt P06401); assay: qHTS assay to identify small molecule antagonists of the progesterone receptor (PR) signaling pathway (AID 1346795; active means well fitted inhibition curve with a large enough effect in the signal ratio in the repeat runs, not every such curve was filed as active; the % refers to the signal ratio)
# Progesterone receptor (Homo sapiens), sequence (P06401 whole entry, looked up): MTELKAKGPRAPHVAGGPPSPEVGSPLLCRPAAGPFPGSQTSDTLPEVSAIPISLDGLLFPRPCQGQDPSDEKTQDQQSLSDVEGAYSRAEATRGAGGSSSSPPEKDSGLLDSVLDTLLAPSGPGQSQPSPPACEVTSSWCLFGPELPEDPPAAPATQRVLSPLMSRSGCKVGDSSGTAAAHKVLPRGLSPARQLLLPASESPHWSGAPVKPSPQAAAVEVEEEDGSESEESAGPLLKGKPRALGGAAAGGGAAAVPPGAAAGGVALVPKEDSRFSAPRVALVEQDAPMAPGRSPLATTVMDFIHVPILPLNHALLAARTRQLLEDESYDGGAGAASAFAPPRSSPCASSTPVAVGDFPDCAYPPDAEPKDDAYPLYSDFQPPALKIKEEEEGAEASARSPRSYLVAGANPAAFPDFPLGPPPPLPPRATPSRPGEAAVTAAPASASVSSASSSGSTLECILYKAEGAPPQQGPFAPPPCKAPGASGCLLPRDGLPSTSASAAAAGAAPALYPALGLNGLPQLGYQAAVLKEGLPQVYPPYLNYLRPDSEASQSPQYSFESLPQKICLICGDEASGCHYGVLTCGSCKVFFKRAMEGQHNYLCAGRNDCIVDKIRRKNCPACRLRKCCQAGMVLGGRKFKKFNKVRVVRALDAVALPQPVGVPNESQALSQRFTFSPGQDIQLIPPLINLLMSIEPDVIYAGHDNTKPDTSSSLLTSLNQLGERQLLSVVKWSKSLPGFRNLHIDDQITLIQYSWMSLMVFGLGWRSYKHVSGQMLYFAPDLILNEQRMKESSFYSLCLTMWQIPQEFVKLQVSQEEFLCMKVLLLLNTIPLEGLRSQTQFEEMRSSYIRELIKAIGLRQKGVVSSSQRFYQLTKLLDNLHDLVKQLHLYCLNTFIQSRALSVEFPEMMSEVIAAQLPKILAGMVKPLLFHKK
# How it was run: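 Read-out is fluorescence from the LiveBLAzer B/G FRET substrate, cleaved by a UAS-controlled beta-lactamase in PR-UAS-bla HEK293T cells after 16 hr exposure to compound plus 1 nM promegestone (final), followed by 2 hr at room temperature.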
# [11] = qHTS assay to identify small molecule antagonists of the progesterone receptor (PR) signaling pathway - cell viability counter screen (AID 1346798);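 further: HEK293T PR-UAS-bla cells stimulated with the agonist R5020; series mostly up to about 92 µM; nearly all actives have a fitted effect of over 50% in size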
# How it was run: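 HEK293T PR-UAS-bla, 2% charcoal-stripped FBS; 4 hr pre-plate; cpd + R5020, 16 h 37C; LiveBLAzer read first; then CellTiter-Glo 30 min RT, luminescence.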
# [12] = qHTS assay to identify small molecule agonists of the progesterone receptor (PR) signaling pathway - cell viability counter screen (AID 1346799; calls by dose curve; further: nearly all actives have a fitted effect of over 45% in size)
# How it was run: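 Luminescence from CellTiter-Glo, added after the beta-lactamase FRET read in the same wells, gave cytotoxicity in PR-UAS-bla HEK293T cells treated with compounds for 16 hr at 37C.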
# [13] = qHTS assay to identify small molecule antagonists of the TGF-beta/Smad signaling pathway - cell viability counter screen (AID 1346824); further: nearly all actives have a fitted effect of over 50% in size
# How it was run: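 Cytotoxicity counter-screen run in the same wells as the beta-lactamase Smad reporter read: CellTiter-Glo luminescence after 30 min at room temperature. HEK 293T SBE-bla cells had 5 hr compound exposure at 37 C with TGF-beta1 (0.25 ng/mL stock).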
# [14] = qHTS assay to identify small molecule agonists of the TGF-beta/Smad signaling pathway - cell viability counter screen (AID 1346829); further: top concentration of the series differs between compounds; nearly all actives have a fitted effect of over 45% in size
# How it was run: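 SBE-bla HEK 293T cells plated overnight, compound exposure 5 hr at 37 C. Viability read in the same wells by CellTiter-Glo luminescence after 30 min at room temperature, following the beta-lactamase read.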
# [15] = qHTS assay to identify small molecule agonists of the TGF-beta/Smad signaling pathway (AID 1346859; active means well fitted activation curve with a large enough effect in the signal ratio in the repeat runs, not every such curve was filed as active; the % refers to the signal ratio; further: series mostly up to about 77 µM)
# How it was run: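 SBE-bla HEK 293T, 4,000 cells/well, plated o/n; cpd in DMSO, 5 hr, 37 C/5% CO2; B/G FRET substrate 2 hr RT; ex 405, em 460/530 nm.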
# [16] = target: Thyrotropin-releasing hormone receptor (Homo sapiens) (UniProt P34981); assay: qHTS assay to identify small molecule antagonists of the thyrotropin-releasing hormone receptor (TRHR) signaling pathway (AID 1346877; active means well fitted inhibition curve with a large enough effect in the repeat runs, not every such curve was filed as active; further: series mostly up to about 51 µM)
# Thyrotropin-releasing hormone receptor (Homo sapiens), sequence (P34981 whole entry, looked up): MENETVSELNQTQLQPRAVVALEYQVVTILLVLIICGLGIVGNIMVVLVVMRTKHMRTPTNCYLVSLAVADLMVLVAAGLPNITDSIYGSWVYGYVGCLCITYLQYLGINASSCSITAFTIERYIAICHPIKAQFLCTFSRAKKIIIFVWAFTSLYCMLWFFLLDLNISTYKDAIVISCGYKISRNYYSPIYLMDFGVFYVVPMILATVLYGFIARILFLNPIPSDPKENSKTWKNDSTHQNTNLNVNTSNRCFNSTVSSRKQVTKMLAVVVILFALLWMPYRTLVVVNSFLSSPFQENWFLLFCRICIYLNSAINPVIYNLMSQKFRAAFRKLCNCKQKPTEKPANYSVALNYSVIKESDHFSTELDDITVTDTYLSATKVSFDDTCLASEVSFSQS
# How it was run: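 Antagonist mode: after a 5 min room-temperature compound exposure, cells were stimulated with 1 nM (final) TRH. Dye-loaded TRHR-HEK293 cells were used, and calcium-dependent fluorescence was followed for 3 min, with 15-point titrations run in triplicate.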
# [17] = qHTS assay to identify small molecule agonists of the estrogen receptor beta (ER-beta) signaling pathway - cell viability counter screen (AID 1259380); further: nearly all actives have a fitted effect of over 30% in size
# How it was run: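 Cell viability counter screen: CellTiter-Glo luminescence (30 min, room temperature) measured in the same wells as the beta-lactamase readout, after 16 hr compound exposure at 37C of ER-beta-bla HEK293T cells in 2% charcoal-stripped FBS medium.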
# [18] = target: Progesterone receptor (Homo sapiens) (UniProt P06401); assay: qHTS assay to identify small molecule agonists of the progesterone receptor (PR) signaling pathway (AID 1346784; calls by dose curve; further: nearly all actives have a fitted effect of over 30% in size)
# How it was run: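 Beta-lactamase reporter read-out: after 16 hr compound treatment at 37C and a further 2 hr at room temperature with LiveBLAzer B/G FRET substrate, fluorescence was measured in PR-UAS-bla HEK 293T cells grown in 2% charcoal-stripped serum.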
smiles,measurement,setting,value
COC=O,activity change,[1],"-3.86% [at 8.39 µM, hits give high values]"
same,"activity change, negative = inhibition",[2],0% [at 8.39 µM]
same,"activity, negative = inhibition",[3],1.13% [at 8.39 µM]
same,"activity change, negative = cytotoxicity",[4],0.257% [at 8.39 µM]
same,"activity change, negative = cytotoxicity",[5],10.9% [at 8.39 µM]
same,activation,[6],1.27% [at 8.39 µM]
same,cAMP activity change,[7],-7.06% [at 8.39 µM]
same,"activity change, negative = inhibition",[8],4.44% [at 8.39 µM]
same,"activity change, negative = cytotoxicity",[9],-3.92% [at 8.39 µM]
same,"activity change, negative = inhibition",[10],-3.19% [at 8.39 µM]
same,"activity change, negative = cytotoxicity",[11],0.308% [at 8.39 µM]
same,"activity change, negative = cytotoxicity",[12],7.63% [at 8.39 µM]
same,"viability change, negative = cytotoxic",[13],2.71% [at 6.97 µM]
same,"activity change, negative = cytotoxicity",[14],8.3% [at 6.97 µM]
same,activation,[15],-0.257% [at 6.97 µM]
same,"activity, negative = inhibition",[16],1.15% [at 4.65 µM]
O=[N+]([O-])c1cccc(I)c1,Potency,[1],inactive
same,Potency,[2],inactive
same,Potency,[4],inactive
same,Potency,[17],inactive
same,Potency,[5],inactive
same,Potency,[6],inactive
same,outcome,[7],inactive
same,Potency,[8],inactive
same,Potency,[9],inactive
same,Potency,[18],inactive
same,Potency,[10],inactive
same,Potency,[11],inactive
same,Potency,[12],inactive
same,outcome,[13],inactive
same,outcome,[14],inactive
same,outcome,[15],inactive
CC/C=C\CCO,Potency,[1],inactive
same,Potency,[2],inactive
same,Potency,[3],inactive
same,Potency,[4],inactive
same,Potency,[17],inactive
same,Potency,[5],inactive
same,Potency,[9],inactive
same,Potency,[18],inactive
same,Potency,[11],inactive
same,Potency,[12],inactive
same,outcome,[13],inactive
same,outcome,[14],inactive
same,outcome,[15],inactive
same,outcome,[16],inactive
c1ccc(-c2ccc(-c3ccccc3)cc2)cc1,activity change,[1],"4.66% [at 18.9 µM, hits give high values]"
same,"activity change, negative = inhibition",[2],32.6% [at 19 µM]
same,"activity change, negative = cytotoxicity",[4],-0.211% [at 19 µM]
same,"activity change, negative = cytotoxicity",[17],0.175% [at 19 µM]
same,"activity change, negative = cytotoxicity",[5],-1.89% [at 19 µM]
same,Potency,[6],629 nM (active)
same,"activity change, negative = cytotoxicity",[9],0.383% [at 19 µM]
same,"activity change, negative = cytotoxicity",[11],3.71% [at 18.9 µM]
same,"activity change, negative = cytotoxicity",[12],0% [at 19 µM]
same,"viability change, negative = cytotoxic",[13],-15.2% [at 15.8 µM]
same,"activity change, negative = cytotoxicity",[14],-3.25% [at 15.8 µM]
same,activation,[15],0.211% [at 15.8 µM]
same,"activity, negative = inhibition",[16],-0.349% [at 10.5 µM]
CC(C)(C)N,Potency,[1],inactive
same,Potency,[2],inactive
same,Potency,[4],inactive
same,Potency,[17],inactive
same,Potency,[5],inactive
same,Potency,[6],inactive
same,outcome,[7],inactive
same,Potency,[8],inactive
same,Potency,[9],inactive
same,Potency,[10],inactive
same,Potency,[11],inactive
same,Potency,[12],inactive
same,outcome,[13],inactive
same,outcome,[14],inactive
same,outcome,[15],inactive
O=C(Cl)c1ccc(F)c(Cl)c1,Potency,[1],inactive
same,Potency,[2],inactive
same,Potency,[4],inactive
same,Potency,[17],inactive
same,Potency,[5],inactive
same,Potency,[6],864 nM (active)
same,outcome,[7],inactive
same,Potency,[8],inactive
same,Potency,[9],inactive
same,Potency,[18],inactive
same,Potency,[10],inactive
same,Potency,[11],inactive
same,outcome,[13],inactive
same,outcome,[14],inactive
same,outcome,[15],inactive
same,outcome,[16],inactive
CC(COc1ccccc1)NC(C)C(O)c1ccc(O)cc1 (stereo unspecified),Potency,[1],inactive
same,Potency,[2],inactive
same,Potency,[4],inactive
same,Potency,[17],inactive
same,Potency,[5],inactive
same,Potency,[6],inactive
same,outcome,[7],inactive
same,Potency,[8],inactive
same,Potency,[9],inactive
same,Potency,[18],inactive
same,Potency,[10],inactive
same,Potency,[12],inactive
same,outcome,[13],inactive
same,outcome,[14],inactive
same,outcome,[15],inactive
same,outcome,[16],inactive
